# Source: PubChem (National Center for Advancing Translational Sciences (NCATS))
# HCMV inh = inhibitors of human cytomegalovirus. HFF cells, HCMV-luciferase reporter, 72 h; hits give low values. activity change, negative = inhibition, % at 57.5 µM. 4.5% of 410,000 active; in the data active means activity change below about -60%; inconclusive means no clear call, values can overlap the other calls; inactive means above about -39%
#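 After 16 h attachment at 37C, HFF cells received test compound and HCMV-luciferase (1 PFU/cell); reporter luminescence read 72 h later, data normalized against buffer-only and known inhibitor Salinomycin.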
# FMDV inh = antivirals against foot and mouth disease virus. FMDV antiviral cell-based qHTS. Potency, µM (series often up to 57.9 µM), without a hit: at the top dose activity change, negative = inhibition, usual class: inhibitors. 1.2% of 410,000 active; calls by dose curve; tested in HEK293T cells; further: read-out not given here; potency means the concentration at half of the fitted maximal effect; nearly all actives have a fitted effect of over 45% in size
# LASV entry inh = inhibitors of Lassa virus binding or cell entry. Lassa virus pseudotype entry inhibition, cell reporter. Potency, µM (series often up to 37.9 µM), without a hit: at the top dose activity change, negative = inhibition, most hits filed as inhibitors. 1.2% of 300,000 active. AID 540256; calls by dose curve; tested in HEK293 cells; further: potency means the concentration at half of the fitted maximal effect; nearly all actives have a fitted effect of over 50% in size
# Marburg entry inh = blocks Marburg virus binding to or entry into cells. Marburg virus pseudotyped entry inhibition, cell reporter. Potency, µM (titrated, usually from 37.8 µM), inactives show top-dose activity change, negative = inhibition, most hits filed as inhibitors. 1.8% of 300,000 active. AID 540276; calls by dose curve; tested in HEK293 cells; further: potency means the concentration at half of the fitted maximal effect
# HCV inh = inhibitors of hepatitis C virus infection; Huh7.5.1 HCVcc-Cre infection, luciferase reporter, 44 h; Potency, µM (highest dose often 41.8 µM), for inactives: at the top dose activity change, negative = inhibition, actives largely listed as inhibitors; 3.4% of 340,000 active; AID 651820; active means well fitted inhibition curve with a large enough effect; inconclusive means small, poorly fitted or top-dose-only effect, or another doubt; inactive means no such curve, though single readings can be large or run the other way; further: potency means the concentration at half of the fitted maximal effect
#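 Luciferase read-out (15 sec integration) after a 15 min room-temperature substrate step quantifies HCVcc-Cre infection. Cells, 1,000 per well, had compound added 4 h post-plating, then virus at ~0.5 moi, and were cultured 44 h.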
# Starred values were filed as active, the others as inactive; u = inconclusive; x = no result given; [ ] = remark or other dose. In the library only some 7.9% were active in any assay of this set; here they are far more common. On the % scale 0 is the no-effect control and ±100 the full control effect.
SMILES,HCMV inh,FMDV inh,LASV entry inh,Marburg entry inh,HCV inh
O=C(Nc1cccnc1)C1Cc2c(-c3ccccc3Oc3ccccc3)ccnc2O1 (stereo not drawn),-35,u,x,x,x
CN(C)CC(C)(C)CNC(=O)c1cnn(-c2nccc(-c3ccc4c(c3)OCO4)n2)c1-c1ccco1,x,-4%,x,x,x
CCC1(C2CCN(Cc3ccccc3Cl)CC2)NC(=O)N(CC2COc3ccccc3O2)C1=O (stereo not drawn),x,-17%,x,x,x
Cc1nn(-c2ccccc2)c(C)c1/C=N/n1c(-c2ccccc2Br)n[nH]c1=S,-19,-10%,13µM*,u,-20%
Cc1noc(C)c1S(=O)(=O)N1CCCC(C(=O)Nc2ccc(Cl)cn2)C1 (stereo not drawn),-29,32µM*,u,u,u
COC(=O)C(CCSC)NC(=O)c1cc2c(n(-c3ccc(Cl)cc3)c1=O)CCCC2=O (stereo not drawn),20,-18%,6%[46.1 µM],3%[46.1 µM],x
O=C(Nc1cccc(S(=O)(=O)N2CCCCC2)c1)c1ccc(Cl)nc1,u,14µM*,x,x,u
O=C(Nc1ccc(F)cc1)c1cc(S(=O)(=O)N2CCCCC2)ccc1F,-24,u,x,x,u
COc1ccc(/C=C/C(=O)c2c(C)cc(C)[nH]c2=O)c2ccccc12,-100*,-25%,u,u,11µM*
CCOC(=O)c1c(NC(=O)c2cc(-c3ccc(Br)cc3)on2)sc(C)c1C,-4,8%,-9%[46.1 µM],-4%[46.1 µM],x
O=[N+]([O-])c1cccnc1N1CCC(c2cc(-c3ccc(Cl)cc3Cl)n[nH]2)CC1,-17,0%,u,u,22µM*
Cc1ccc(/C=N/NC(=O)CNC(=O)COc2ccccc2)cc1,-61*,0%,12%,5%,2%
Cc1ccc(C(=O)CCS(=O)(=O)c2ccc(F)cc2)cc1,-99*,6%,x,x,u
COc1ccc(-c2cc(C(=O)N/N=C/c3sccc3C)c3ccccc3n2)c(OC)c1,-63*,-8%,3.2µM*,5µM*,u
COc1cc(O)c(C(C)=O)c(OC)c1,u,-25%,x,x,10%
COc1ccc(-n2nnc3c(=O)n(CC(=O)NCC4CCCO4)cnc32)cc1 (stereo not drawn),-102*,-8%,1%,17%,1%
Cc1c(C(=O)N(C)Cc2cscn2)sc2ncnc(NC[C@H]3CCc4ccccc4O3)c12,x,-12%,x,x,x
Cc1cccc(OCC(=O)NCC(=O)N/N=C/c2cc(Br)cc(Br)c2O)c1,-83*,-2%,-13%,u,u
Cc1ccc(-c2nnc3c4ccccc4c(-c4ccccc4)nn23)cc1,22,-13%,u,-3%[46.1 µM],x
O=C(O)c1cnnc2ccccc12,1,6%,10%[46.1 µM],-4%[46.1 µM],-9%
COc1ccc(CCNC(=O)CCCn2c(=O)c3ccccc3n(CC(=O)Nc3cccc(C)c3)c2=O)cc1OC,-8,-13%,2%[46.1 µM],-7%[46.1 µM],x
Cc1cc(Nc2cccc(Cl)c2)nc2ccc(NC(=O)COc3ccc(Cl)cc3)cc12,-106*,-18%,-3%[46.1 µM],x,x
O=C(c1ccc(Br)cc1)c1cc(-c2ccccn2)c(N2CCOCC2)s1,55,u,-29%,u,u
CCCCCCN1C[C@@H](n2cc(-c3ccc(F)cc3)nn2)[C@H](O)C[C@H]1c1ccccc1,x,x,x,16µM*,x
CN(C)c1cccc(C(=O)OCc2cc(=O)oc3cc(O)ccc23)c1,8,5%,u,u,u
SMILES,HCMV inh,FMDV inh,LASV entry inh,Marburg entry inh,HCV inh
COc1cc2cc(Br)cc(Br)c2nc1C,-10,-14%,0%,-1%,11µM*
COC(=O)c1cc(=O)n(Cc2ccc3c(c2)OCO3)c(=Nc2ccc(F)cc2)s1,26,13µM*,x,0%,u
Cc1cc(C(=O)Nc2ccc(N3CCCC3)c(Cl)c2)ccc1[N+](=O)[O-],-31,2%,4%[46.1 µM],u,u
Cc1ccc(C(=O)Nc2cccc([N+](=O)[O-])c2)cc1S(=O)(=O)Nc1ccc(NC(=O)c2ccccc2)cc1,-74*,27%,u,u,10µM*
COc1ccc(-c2csc3ncnc(N4CCN(CCO)CC4)c23)cc1,-31,6%,12%,5%[46.1 µM],-18%
O=C1c2oc3ccccc3c(=O)c2C(c2ccccc2F)N1Cc1ccc2c(c1)OCO2 (stereo not drawn),20,35%,12%[46.1 µM],21%[46.1 µM],x
Cc1cc(C(=O)OCC(=O)Nc2cc(S(=O)(=O)N(C)C)ccc2C)c2ccccc2n1,-21,16µM*,6%,-17%,20%
COc1ccc(-c2csc3ncnc(Nc4ccc(O)cc4)c23)cc1,u,-27%,x,x,u
COc1ccc(NC(=O)C2CCC(CNS(=O)(=O)c3ccc(Br)s3)CC2)c(OC)c1 (stereo not drawn),-31,-11%,20%[46.1 µM],2%[46.1 µM],x
S=C(N/N=C/c1ccccc1Cl)Nc1ccccc1,6,9%,u,-19%,-5%
Cc1ccc(-c2nnc(N3CCOCC3)c3ccccc23)cc1S(=O)(=O)NCC1CCCO1 (stereo not drawn),-95*,-15%,-22%,-16%,-6%
CC(=NCCc1c[nH]c2ccccc12)c1c(O)n(Cc2ccccc2)c(=O)[nH]c1=O,u,u,11µM*,u,u
O=C(Nc1ccc(N2CCN(C(=O)c3ccccc3F)CC2)cc1)c1cncc(Br)c1,-90*,32µM*,u,u,u
Cc1ccc(C)c(NC(=O)CSc2nnc(CNC(=O)c3ccccc3)n2-c2ccccc2)c1,21,-6%,-25%[46.1 µM],2%[46.1 µM],x
O=C(OCCOc1ccccc1)c1cc(S(=O)(=O)N2CCOCC2)ccc1Cl,0,-17%,x,x,11%
CSc1ccc(C2CC(=O)Oc3c2c(=O)n(C)c2ccccc32)cc1 (stereo not drawn),5,-18%,-27%[46.1 µM],-3%[46.1 µM],x
CC1=C(C(=O)Nc2cccc(Cl)c2)C2(CCCCCC2)OC1=O,-6,-4%,-10%[46.1 µM],x,x
N#CNC(=Nc1ccccc1)SCc1ccc(C(=O)O)cc1,-2,-9%,-22%,-1%[46.1 µM],13%
COc1cc(OC)cc(-c2cc3c(Nc4cccc(S(C)(=O)=O)c4)nccc3n2C)c1,-14,x,x,x,x
O=S(=O)(c1cc(C(F)(F)F)ccc1Cl)N1CCN(c2ncnc3ccccc23)CC1,-82*,u,u,-28%,14µM*
NS(=O)(=O)c1cccc(NC(=O)c2ccc(NS(=O)(=O)c3cccc([N+](=O)[O-])c3)cc2)c1,-75*,10%,9%,20%,1%
N#C/C(=C/c1ccc(N2CCCCC2)o1)C(=O)Nc1ccc(Cl)cc1,24,48%,u,3%,u
COc1ccc(N2CCN(c3ccc(N4C(=O)CC(C)C4=O)cc3[N+](=O)[O-])CC2)cc1 (stereo not drawn),-90*,u,x,x,-17%
CCC(=O)Nc1ccc(S(=O)(=O)N2CCc3ccccc32)cc1,-23,u,x,x,-15%
CC(=O)Nc1ccc(S(=O)(=O)N2CCN(c3nc(NC4CCCC4)c4ccccc4n3)CC2)cc1,-37,u,u,u,7.9µM*
CCn1c2ccccc2c2cc(NC(=O)c3ccco3)ccc21,-69*,x,u,-14%,3.2µM*
C=CCOc1ccc(Br)cc1/C=N/O,-1,-28%,13%,-18%,11µM*
